Experimental findings from PubChem BioAssay (EPA / NIEHS) are described below.

Each structure is given as a SMILES string. Activity calls are given as the source filed them. How the source made its calls: active means hit-call score of the fitted dose curve at least 0.9, where 1 is the maximum; inactive means score below 0.9.

Read-out in test [1]: Interleukin-1 alpha (IL1a), IL1A (gene 3552)
Kind of test: BSK_KF3CT_IL1a: BioMAP Diversity Plus: KF3CT Assay for Interleukin-1 alpha (IL1a) Biomarker Activity (AID 2283070). The conditions noted are these: primary human keratinocytes with fibroblasts; actives raise or lower the signal. The method in brief:
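Readout is IL-1a level by ELISA, compared bidirectionally with DMSO as baseline. Cells: human keratinocytes co-cultured with foreskin fibroblasts, harvested 24 h post-dose.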

Read-out in test [2]: TIMP metallopeptidase inhibitor 2 (TIMP2), TIMP2 (gene 7077)
Kind of test: BSK_KF3CT_TIMP2: BioMAP Diversity Plus: KF3CT Assay for TIMP metallopeptidase inhibitor 2 (TIMP2) Biomarker Activity (AID 2283071). As to conditions: primary human keratinocytes with fibroblasts; actives raise or lower the signal. In short, it runs like this:
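Measurements come from ELISA detection of TIMP-2 at 24 hours in a dosed human keratinocyte and foreskin fibroblast co-culture. DMSO serves as negative control and baseline.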

Read-out in test [3]: Transforming growth factor beta 1 (TGFb1), TGFB1 (gene 7040)
Kind of test: BSK_KF3CT_TGFb1: BioMAP Diversity Plus: KF3CT Assay for Transforming growth factor beta 1 (TGFb1) Biomarker Activity (AID 2283072). As to conditions: primary human keratinocytes with fibroblasts; actives raise or lower the signal. In short, it runs like this:
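TGF-b1 ELISA on a 24 h dosed co-culture of human keratinocytes and foreskin fibroblasts; cytotoxicity tracked in parallel cultures by SRB staining.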

Read-out in test [4]: C-C motif chemokine 2 (Homo sapiens) (UniProt P13500)
Kind of test: BSK_KF3CT_MCP1: BioMAP Diversity Plus: KF3CT Assay for Monocyte Chemoattractant Protein 1 (MCP1/CCL2) Biomarker Activity (AID 2283073). As to conditions: primary human keratinocytes with fibroblasts; actives raise or lower the signal. The method in brief:
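Keratinocytes and foreskin fibroblasts were co-cultured, dosed with chemical, and sampled 24 h later. MCP-1 was quantified by ELISA, and the endpoint was analyzed with bidirectional fitting using DMSO as negative control.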

Read-out in test [5]: Matrix Metallopeptidase 9 (MMP9), MMP9 (gene 4318)
Kind of test: BSK_KF3CT_MMP9: BioMAP Diversity Plus: KF3CT Assay for Matrix Metallopeptidase 9 (MMP9) Biomarker Activity (AID 2283074). As to conditions: primary human keratinocytes with fibroblasts; actives raise or lower the signal. The method in brief:
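Values come from bidirectional fitting relative to DMSO of MMP-9 levels, which were measured by ELISA. Measurements were taken 24 h after chemical dosing of a keratinocyte and foreskin fibroblast co-culture.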

Read-out in test [6]: urokinase plasminogen activator (uPA), PLAU (gene 5328)
The test is described as follows: BSK_KF3CT_uPA: BioMAP Diversity Plus: KF3CT Assay for urokinase plasminogen activator (uPA) Biomarker Activity (AID 2283075). The conditions noted are these: primary human keratinocytes with fibroblasts; actives raise or lower the signal. The method in brief:
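Values derive from bidirectional fitting against DMSO controls. Keratinocyte/foreskin fibroblast co-cultures received chemical; 24 h later uPA was detected by ELISA, with SRB total-protein staining in parallel wells for overt cytotoxicity.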

Read-out in test [7]: CD40, CD40 (gene 958)
The test is described as follows: BSK_LPS_CD40: BioMAP Diversity Plus: LPS Assay for CD40 Biomarker Activity (AID 2283076). As to conditions: primary human HUVEC with PBMC; actives raise or lower the signal. In short, it runs like this: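 CD40 signal, measured by ELISA, is fitted in both directions relative to DMSO vehicle. The system is an LPS-driven human vascular primary co-culture of endothelial cells and PBMC, sampled 24 h after compound addition.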

Read-out in test [8]: E-selectin (Homo sapiens) (UniProt P16581)
The test is described as follows: BSK_LPS_Eselectin: BioMAP Diversity Plus: LPS Assay for Eselectin Biomarker Activity (AID 2283077). The conditions noted are these: primary human HUVEC with PBMC; actives raise or lower the signal. In short, it runs like this: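 Signal of E-selectin, detected by ELISA, served as the endpoint; cells were umbilical vein endothelium with PBMC, read 24 h after treatment. DMSO defined baseline, and both increases and decreases were fitted.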

Read-out in test [9]: Interleukin-8 (IL8), CXCL8 (gene 3576)
The test is described as follows: BSK_LPS_IL8: BioMAP Diversity Plus: LPS Assay for Interleukin-8 (IL8) Biomarker Activity (AID 2283078). As to conditions: primary human HUVEC with PBMC; actives raise or lower the signal. The method in brief: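 Endothelial cells and PBMC from human donors are co-cultured, treated with chemicals and LPS, then assayed for IL-8 by ELISA after 24 h. Parallel SRB staining (0.1% SRB after 10% TCA fixation, 560 nm) flags cytotoxicity.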

Test [10] can be described thus: BSK_LPS_SRB: Viability Assessment in the BioMAP Diversity Plus: LPS Assay (AID 2283079).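 Further: total protein by sulforhodamine B absorbance as a cytotoxicity measure; measured one day after compound addition; fitted in both directions against DMSO so loss or gain of signal counts.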 The conditions noted are these: primary human HUVEC with PBMC. In short, it runs like this: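 Overt cytotoxicity was gauged by sulforhodamine B total-protein staining in a primary human vascular endothelial and mononuclear cell co-culture 24 h post-dosing. Activity was fitted in both directions relative to DMSO.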

Read-out in test [11]: Interleukin-1 alpha (IL1a), IL1A (gene 3552)
Kind of test: BSK_LPS_IL1a: BioMAP Diversity Plus: LPS Assay for Interleukin-1 alpha (IL1a) Biomarker Activity (AID 2283080). The conditions noted are these: primary human HUVEC with PBMC; actives raise or lower the signal. In short, it runs like this:
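Measured: IL-1 alpha via ELISA at 24 h in LPS-activated human umbilical vein endothelium–PBMC co-culture. Baseline: DMSO, bidirectional fitting.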

Read-out in test [12]: Monocyte Chemoattractant Protein-1 (MCP1), CCL2 (gene 6347)
Kind of test: BSK_LPS_MCP1: BioMAP Diversity Plus: LPS Assay for Monocyte Chemoattractant Protein-1 (MCP1) Biomarker Activity (AID 2283081).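 On AC50: secreted MCP-1 protein quantified by ELISA in culture supernatant.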 As to conditions: primary human HUVEC with PBMC; actives raise or lower the signal. The method in brief: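 LPS-stimulated HUVEC/PBMC co-culture; chemical, 24 h; MCP-1 by ELISA; bidirectional fit vs DMSO; cytotoxicity via SRB (0.1% stain, 10% TCA fix, 560 nm) in parallel wells.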

The nature of test [13]: BSK_LPS_PGE2: BioMAP Diversity Plus: LPS Assay for Prostaglandin E2 (PGE2) Biomarker Activity (AID 2283082).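 On AC50: secreted prostaglandin E2 measured by ELISA in LPS-stimulated co-culture.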 As to conditions: primary human HUVEC with PBMC; actives raise or lower the signal. In short, it runs like this: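 Primary human endothelial cells and blood mononuclear cells, co-cultured with LPS, receive test chemical; PGE2 ELISA follows at 24 h, with SRB-stained parallel cultures flagging cytotoxicity.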

Read-out in test [14]: Tissue Factor, F3 (gene 2152)
Kind of test: BSK_LPS_TissueFactor: BioMAP Diversity Plus: LPS Assay for Tissue Factor Biomarker Activity (AID 2283084). The conditions noted are these: primary human HUVEC with PBMC; actives raise or lower the signal. The method in brief:
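In this co-culture system of umbilical vein endothelium with PBMC, stimulated with LPS, cell-surface CD142 is detected by ELISA at 24 h. Endpoint values derive from bidirectional fitting, DMSO serving as baseline.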

Read-out in test [15]: Vascular cell adhesion molecule 1 (VCAM1), VCAM1 (gene 7412)
Kind of test: BSK_LPS_VCAM1: BioMAP Diversity Plus: LPS Assay for Vascular cell adhesion molecule 1 (VCAM1) Biomarker Activity (AID 2283086). The conditions noted are these: primary human HUVEC with PBMC; actives raise or lower the signal. In short, it runs like this:
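Measured by ELISA: VCAM-1 in LPS-activated HUVEC/PBMC co-cultures 24 h after treatment. Values reflect bidirectional fitting with DMSO as baseline.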

Read-out in the next test: CD38, CD38 (gene 952)
The test is described as follows: BSK_SAg_CD38: BioMAP Diversity Plus: SAg Assay for CD38 Biomarker Activity (AID 2283087). As to conditions: primary human HUVEC with PBMC; actives raise or lower the signal. The method in brief:
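Measures CD38 on a human endothelial/PBMC co-culture driven by SEB and TSST-1, 24 h after compound exposure, using ELISA with fluorescence detection; DMSO defines baseline for bidirectional curve fitting.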

Read-out in test [16]: CD40, CD40 (gene 958)
Kind of test: BSK_SAg_CD40: BioMAP Diversity Plus: SAg Assay for CD40 Biomarker Activity (AID 2283088). As to conditions: primary human HUVEC with PBMC; actives raise or lower the signal. In short, it runs like this:
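Fluorescence ELISA read-out of CD40 from umbilical vein endothelium plus peripheral blood mononuclear cells, sampled 24 h after dosing. Values come from bidirectional curve fitting with DMSO as baseline.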

Read-out in the next test: CD69, CD69 (gene 969)
Kind of test: BSK_SAg_CD69: BioMAP Diversity Plus: SAg Assay for CD69 Biomarker Activity (AID 2283089). The conditions noted are these: primary human HUVEC with PBMC; actives raise or lower the signal. In short, it runs like this:
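HUVEC co-cultured with PBMC were dosed with chemical, and CD69 was measured by ELISA with fluorescence read-out 24 h later. Bidirectional curve fitting used DMSO as negative control and activity baseline.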

Read-out in test [17]: Macrophage colony-stimulating factor (MCSF), CSF1 (gene 1435)
The test is described as follows: BSK_LPS_MCSF: BioMAP Diversity Plus: LPS Assay for Macrophage colony-stimulating factor (MCSF) Biomarker Activity (AID 2283083). The conditions noted are these: primary human HUVEC with PBMC; actives raise or lower the signal. In short, it runs like this:
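Compound is added to a human vascular primary co-culture of umbilical vein endothelium and blood mononuclear cells. After 24 h, M-CSF is quantified by ELISA. Signal changes are fitted in both directions against DMSO.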

Read-out in test [18]: Tumor necrosis factor (Homo sapiens) (UniProt P01375)
The test is described as follows: BSK_LPS_TNFa: BioMAP Diversity Plus: LPS Assay for Tumour Necrosis Factor alpha (TNFa) Biomarker Activity (AID 2283085). The conditions noted are these: primary human HUVEC with PBMC; actives raise or lower the signal. In short, it runs like this:
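ELISA-based TNFa endpoint in a human endothelial–PBMC co-culture sampled 24 h post-exposure. Curves were fitted in both directions using DMSO as baseline of activity.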

Sequence of E-selectin (Homo sapiens) (P16581 whole entry, looked up): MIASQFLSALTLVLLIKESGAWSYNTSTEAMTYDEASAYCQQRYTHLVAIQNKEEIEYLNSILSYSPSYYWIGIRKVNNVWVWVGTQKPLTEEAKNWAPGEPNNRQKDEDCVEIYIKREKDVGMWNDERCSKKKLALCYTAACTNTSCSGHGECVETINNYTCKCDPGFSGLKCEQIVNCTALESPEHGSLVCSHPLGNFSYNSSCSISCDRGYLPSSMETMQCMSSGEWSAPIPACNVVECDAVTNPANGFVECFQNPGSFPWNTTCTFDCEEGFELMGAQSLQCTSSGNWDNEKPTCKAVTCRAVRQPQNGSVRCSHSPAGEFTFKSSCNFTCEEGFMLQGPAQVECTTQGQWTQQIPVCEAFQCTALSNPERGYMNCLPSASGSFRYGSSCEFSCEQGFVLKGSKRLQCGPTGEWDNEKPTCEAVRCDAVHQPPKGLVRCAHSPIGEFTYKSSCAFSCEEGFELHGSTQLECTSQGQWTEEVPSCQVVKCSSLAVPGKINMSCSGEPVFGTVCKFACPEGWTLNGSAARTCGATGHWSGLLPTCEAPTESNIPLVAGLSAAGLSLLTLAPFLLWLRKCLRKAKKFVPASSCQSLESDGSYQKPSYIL
Sequence of Tumor necrosis factor (Homo sapiens) (P01375 whole entry, looked up): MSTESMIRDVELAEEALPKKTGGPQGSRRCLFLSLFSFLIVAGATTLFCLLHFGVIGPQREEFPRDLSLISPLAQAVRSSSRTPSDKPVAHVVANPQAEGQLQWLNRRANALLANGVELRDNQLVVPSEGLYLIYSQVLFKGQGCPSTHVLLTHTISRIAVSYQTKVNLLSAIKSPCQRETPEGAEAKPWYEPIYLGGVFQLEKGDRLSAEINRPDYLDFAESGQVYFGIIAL

Take `c1nc[nH]n1`: the result in test [1], in test [2], in [3], in test [4], in [5] and in [6] was inactive. For the same compound, the outcome with CD40, CD40 (gene 958) [7] is “inactive”; in test [8] it was “inactive”; in test [9], “inactive”; in [10] it was “inactive”; in test [11], “inactive”; in test [12], “inactive”. In addition, the outcome is “inactive” in [13]; “inactive” in [14]; “inactive” in test [15]; “inactive” in the test with CD38, CD38 (gene 952); “inactive” in the test with CD40, CD40 (gene 958) [16]; “inactive” in the test with CD69, CD69 (gene 969).
For the compound `CCCCC(CC)COC(=O)c1c(Br)c(Br)c(Br)c(Br)c1C(=O)OCC(CC)CCCC` (stereo not drawn), the outcome in [1], in [2], in [3], in [4], in test [5] and in test [6] was inactive. Moreover, the outcome with CD40, CD40 (gene 958) [7] was “inactive”; in [9], “inactive”; in test [10], “inactive”; in [11], “inactive”; in test [12], “inactive”; in test [13] it was “inactive”. Also, the outcome was “inactive” in [17]; “inactive” in [14]; “inactive” in test [18]; “inactive” in test [15]; “inactive” in the test with CD38, CD38 (gene 952); “inactive” with CD40, CD40 (gene 958) [16]. In addition, the outcome with CD69, CD69 (gene 969) was inactive.
Regarding `COCCOCCO`, the outcome in test [1] is “inactive”; in test [3], “inactive”; in test [5], “inactive”; in test [6], “inactive”; with CD40, CD40 (gene 958) [7] it was “inactive”; in test [9], “inactive”. For the same compound, the outcome in test [10], in test [11], in [13], in [14], in test [18] and in test [15] was inactive. Moreover, the outcome in the test with CD38, CD38 (gene 952) was “inactive”; with CD40, CD40 (gene 958) [16] it was “inactive”; with CD69, CD69 (gene 969), “inactive”. Moreover, the figures for the AC50 in test [2], in test [4] and in test [12] were 148 nM (active), 254 nM (active) and 27500 nM (active), respectively.
Regarding `Cc1ccc(O)cc1C`, the outcome in test [1], in test [2], in [3], in test [4], in [5] and in test [6] was inactive. Also, the outcome with CD40, CD40 (gene 958) [7] is “inactive”; in [8], “inactive”; in [9] it was “inactive”; in test [10] it was “inactive”; in test [11], “inactive”; in [12], “inactive”. Also, the outcome in test [14] was “inactive”; in [15] it was “inactive”; in the test with CD38, CD38 (gene 952), “inactive”; with CD40, CD40 (gene 958) [16], “inactive”; in the test with CD69, CD69 (gene 969) it was “inactive”. Further, in [13], the AC50 is 4570 nM (active).

What is called AC50 is the concentration giving half of the maximal activity seen.
